Records with an inconclusive call do not appear. Unmarked numbers belong to inactive results. Unless noted, calls follow the shape of the full dose curve.
biological target: Progesterone receptor (Homo sapiens) (UniProt P06401); test: qHTS assay to identify small molecule agonists of the progesterone receptor (PR) signaling pathway (AID 1346784); conditions: PR-UAS-bla HEK293T, beta-lactamase FRET ratio, 16 h; series mostly up to 92.4 µM; activation: at the top concentration; also: nearly all actives have a fitted effect of over 30% in size
Sequence (P06401 whole entry, looked up): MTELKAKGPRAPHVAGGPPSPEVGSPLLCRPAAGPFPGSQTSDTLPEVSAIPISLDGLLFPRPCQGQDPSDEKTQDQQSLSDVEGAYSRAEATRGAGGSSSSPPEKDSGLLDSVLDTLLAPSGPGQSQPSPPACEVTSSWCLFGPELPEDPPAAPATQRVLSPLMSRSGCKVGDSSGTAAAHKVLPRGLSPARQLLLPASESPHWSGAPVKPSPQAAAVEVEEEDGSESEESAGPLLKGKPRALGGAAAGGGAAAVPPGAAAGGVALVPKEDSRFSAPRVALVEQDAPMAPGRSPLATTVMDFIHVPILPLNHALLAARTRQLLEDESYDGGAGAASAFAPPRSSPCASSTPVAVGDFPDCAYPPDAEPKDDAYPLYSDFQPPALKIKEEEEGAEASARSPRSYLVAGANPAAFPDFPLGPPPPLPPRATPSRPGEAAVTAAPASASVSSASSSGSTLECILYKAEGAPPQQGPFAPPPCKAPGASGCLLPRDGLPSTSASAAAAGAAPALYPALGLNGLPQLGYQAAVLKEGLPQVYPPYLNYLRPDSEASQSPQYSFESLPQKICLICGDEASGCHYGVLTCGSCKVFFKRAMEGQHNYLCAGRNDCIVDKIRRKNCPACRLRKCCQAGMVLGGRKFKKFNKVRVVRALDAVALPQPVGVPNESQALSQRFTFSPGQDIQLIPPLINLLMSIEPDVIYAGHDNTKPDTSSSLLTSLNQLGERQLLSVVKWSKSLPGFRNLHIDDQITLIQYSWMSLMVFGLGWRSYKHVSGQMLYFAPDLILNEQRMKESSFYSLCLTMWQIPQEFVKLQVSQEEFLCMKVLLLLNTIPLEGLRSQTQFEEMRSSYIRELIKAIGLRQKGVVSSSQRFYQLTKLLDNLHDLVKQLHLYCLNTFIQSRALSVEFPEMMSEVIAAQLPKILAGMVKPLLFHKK
Procedure, shortened: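 The screen uses PR-UAS-bla HEK 293T cells in charcoal-stripped serum (2%). Compounds are applied for 16 hr at 37C after a 6 hr pre-incubation, and reporter activity is detected with a FRET beta-lactamase substrate after 2 hr at room temperature.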
% is scaled to controls: 0 for no effect and ±100 for the full control effect.

Structure (SMILES)	activation
COc1cc2c(cc1OC)CN(C(=O)[C@H](C)N[C@@H](CCc1ccccc1)C(=O)O)[C@H](C(=O)O)C2	-1% [at 42.5 µM]
O=C(Cn1ccnc1[N+](=O)[O-])NCc1ccccc1	-0.556% [at 42.5 µM]
COC(=O)/C=C\C(=O)O	-1.62%
CCCCOC(=O)C(C)O (stereo unspecified)	-0.0689%
N#CCC(=O)NN	0.937% [at 42.5 µM]
Cc1cc(C)c(C(=O)O)c(C)c1	0.373%
CCOc1cccc(N)c1	-1.28%
O=C(CCCl)NCCc1ccccc1	-0.0804% [at 42.5 µM]
CC(=O)C1C(=O)C=C(C)OC1=O (stereo unspecified)	0.841%
CCOc1ccccc1OCC1CNCCO1 (stereo unspecified)	0.482% [at 42.5 µM]
CC1(C)O[C@H]2CC(=O)OC[C@]23[C@H]2CC[C@@]4(C)[C@H](c5ccoc5)OC(=O)[C@H]5O[C@]54[C@]2(C)C(=O)C[C@@H]13	-0.763% [at 42.5 µM]
CCO[Si](CC)(OCC)OCC	4.09%
CC(=O)CCc1ccc(OC(C)=O)cc1	-0.0569%
CCCCCCC1(C)CCC(=O)O1 (stereo unspecified)	0.245%
O=C(O)[C@H](O)c1ccccc1	4.26% [at 42.5 µM]
C=CC/C=C/C	0.227%
CCC(C)C(=O)OCCc1ccccc1 (stereo unspecified)	-0.0868%
COP(=O)(O)OP(=O)(O)OC	0%
O=C(O)c1cc2ccccc2nc1C(=O)O	-0.164%

Structure (SMILES)	activation
COc1cc(/C=C/C(N)=O)cc(OC)c1OC	-0.876% [at 42.5 µM]
COC(=O)c1cc(Cl)cc(Cl)c1	-1.17%
O=C1c2ccccc2C(=O)c2cc(Cl)ccc21	2.34% [at 8.39 µM]
CO[C@@]1(NC(=O)Cc2cccs2)C(=O)N2C(C(=O)O)=C(COC(N)=O)CS[C@@H]21	0.162% [at 42.5 µM]
C[C@H]1[C@@H](c2ccccc2)NC(=O)N1C	1.05%
CC/C=C\CCOC(=O)c1ccccc1O	4.03%
Cc1ccccc1C(N)=O	0.827%
OC1OCCOC1O (stereo unspecified)	0.996%
C/C=C(\C)C(C)=O	0.608%
COC(=O)c1ccccc1C(=O)O	0.087%
CC(C)c1ccc(C=O)cc1	0.523%
CCC/C=C(\C=O)CC	0%
CSc1cnccn1	0.506%
CCOC(=O)CC1(C)OCC(C)O1 (stereo unspecified)	0.797%
CC(=O)CC(=O)OC(C)(C)C	0.627%
Cc1c(NC(=O)c2cccnc2)c(=O)n(-c2ccccc2)n1C	0.589% [at 42.5 µM]
c1ccc(-c2nn[nH]n2)cc1	0.413%
CCCCCCCCCCOC(C)=O	0.0678%

biological target: Progesterone receptor (Homo sapiens) (UniProt P06401); test: qHTS assay to identify small molecule antagonists of the progesterone receptor (PR) signaling pathway (AID 1346795; active = well fitted inhibition curve with a large enough effect in the signal ratio in the repeat runs, not every such curve was filed as active; the % refers to the signal ratio); conditions: PR-UAS-bla HEK293T, beta-lactamase FRET ratio, 16 h; series mostly up to 92.4 µM; activity change, negative = inhibition: at the top concentration
Procedure, shortened: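 After 6 hr plating at 37C in 2% stripped-serum medium, PR-UAS-bla HEK293T cells got compounds, then 1 nM R5020. Sixteen hours later, LiveBLAzer substrate was applied for 2 hr at room temperature and fluorescence was recorded.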

Structure (SMILES)	activity change, negative = inhibition
COc1cc2c(cc1OC)CN(C(=O)[C@H](C)N[C@@H](CCc1ccccc1)C(=O)O)[C@H](C(=O)O)C2	1.47% [at 42.5 µM]
O=C(Cn1ccnc1[N+](=O)[O-])NCc1ccccc1	-0.488% [at 42.5 µM]
COC(=O)/C=C\C(=O)O	0.776%
CCCCOC(=O)C(C)O (stereo unspecified)	5.08%
N#CCC(=O)NN	8.69% [at 42.5 µM]
Cc1cc(C)c(C(=O)O)c(C)c1	16.8%
CCOc1cccc(N)c1	-9.29%
O=C(CCCl)NCCc1ccccc1	-0.854% [at 42.5 µM]
CC(=O)C1C(=O)C=C(C)OC1=O (stereo unspecified)	8.15%
CCOc1ccccc1OCC1CNCCO1 (stereo unspecified)	5.74% [at 42.5 µM]
CC1(C)O[C@H]2CC(=O)OC[C@]23[C@H]2CC[C@@]4(C)[C@H](c5ccoc5)OC(=O)[C@H]5O[C@]54[C@]2(C)C(=O)C[C@@H]13	7.6% [at 42.5 µM]
CCO[Si](CC)(OCC)OCC	0.219%
CC(=O)CCc1ccc(OC(C)=O)cc1	7.55%
CCCCCCC1(C)CCC(=O)O1 (stereo unspecified)	2.04%
O=C(O)[C@H](O)c1ccccc1	8.04% [at 42.5 µM]
C=CC/C=C/C	-4.53%
CCC(C)C(=O)OCCc1ccccc1 (stereo unspecified)	0.323%
COP(=O)(O)OP(=O)(O)OC	7.04%
O=C(O)c1cc2ccccc2nc1C(=O)O	8%

Structure (SMILES)	activity change, negative = inhibition
COc1cc(/C=C/C(N)=O)cc(OC)c1OC	0.331% [at 42.5 µM]
COC(=O)c1cc(Cl)cc(Cl)c1	14.3%
O=C1c2ccccc2C(=O)c2cc(Cl)ccc21	1.29% [at 8.39 µM]
CO[C@@]1(NC(=O)Cc2cccs2)C(=O)N2C(C(=O)O)=C(COC(N)=O)CS[C@@H]21	13.2% [at 42.5 µM]
C[C@H]1[C@@H](c2ccccc2)NC(=O)N1C	-4.44%
CC/C=C\CCOC(=O)c1ccccc1O	6.33%
Cc1ccccc1C(N)=O	8.2%
OC1OCCOC1O (stereo unspecified)	7.34%
C/C=C(\C)C(C)=O	8.45%
COC(=O)c1ccccc1C(=O)O	11.4%
CC(C)c1ccc(C=O)cc1	3.21%
CCC/C=C(\C=O)CC	3.61%
CSc1cnccn1	4.88%
CCOC(=O)CC1(C)OCC(C)O1 (stereo unspecified)	9.64%
CC(=O)CC(=O)OC(C)(C)C	12.4%
Cc1c(NC(=O)c2cccnc2)c(=O)n(-c2ccccc2)n1C	-0.6% [at 42.5 µM]
c1ccc(-c2nn[nH]n2)cc1	0.802%
CCCCCCCCCCOC(C)=O	1.8%

test system: not listed separately; test: qHTS assay to identify small molecule antagonists of the progesterone receptor (PR) signaling pathway - cell viability counter screen (AID 1346798; active = well fitted cell-killing curve with a large enough effect in the repeat runs; also: nearly all actives have a fitted effect of over 50% in size); conditions: PR-UAS-bla HEK293T viability, CellTiter-Glo luminescence, 16 h; series mostly up to 92.4 µM; activity change, negative = cytotoxicity: at the top concentration
Procedure, shortened: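 Viability was determined by ATP-based luminescence (CellTiter-Glo) in PR-UAS-bla HEK293T cells cultured in 2% charcoal-stripped serum and incubated 16 hr with compounds under R5020 stimulation.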

Structure (SMILES)	activity change, negative = cytotoxicity
COc1cc2c(cc1OC)CN(C(=O)[C@H](C)N[C@@H](CCc1ccccc1)C(=O)O)[C@H](C(=O)O)C2	4.22% [at 42.5 µM]
O=C(Cn1ccnc1[N+](=O)[O-])NCc1ccccc1	21.3% [at 42.5 µM]
COC(=O)/C=C\C(=O)O	-2.2%
CCCCOC(=O)C(C)O (stereo unspecified)	4.81%
N#CCC(=O)NN	0.39% [at 42.5 µM]
Cc1cc(C)c(C(=O)O)c(C)c1	9.82%
CCOc1cccc(N)c1	-8.81%
O=C(CCCl)NCCc1ccccc1	-17.9% [at 42.5 µM]
CC(=O)C1C(=O)C=C(C)OC1=O (stereo unspecified)	16.9%
CCOc1ccccc1OCC1CNCCO1 (stereo unspecified)	3.04% [at 42.5 µM]
CC1(C)O[C@H]2CC(=O)OC[C@]23[C@H]2CC[C@@]4(C)[C@H](c5ccoc5)OC(=O)[C@H]5O[C@]54[C@]2(C)C(=O)C[C@@H]13	-4.75% [at 42.5 µM]
CCO[Si](CC)(OCC)OCC	9%
CC(=O)CCc1ccc(OC(C)=O)cc1	7.73%
CCCCCCC1(C)CCC(=O)O1 (stereo unspecified)	0.117%
O=C(O)[C@H](O)c1ccccc1	1.03% [at 42.5 µM]
C=CC/C=C/C	-17.5%
CCC(C)C(=O)OCCc1ccccc1 (stereo unspecified)	-0.0218%
COP(=O)(O)OP(=O)(O)OC	6.91%
O=C(O)c1cc2ccccc2nc1C(=O)O	13%

Structure (SMILES)	activity change, negative = cytotoxicity
COc1cc(/C=C/C(N)=O)cc(OC)c1OC	0.283% [at 42.5 µM]
COC(=O)c1cc(Cl)cc(Cl)c1	-5.39%
O=C1c2ccccc2C(=O)c2cc(Cl)ccc21	-7.61% [at 8.39 µM]
CO[C@@]1(NC(=O)Cc2cccs2)C(=O)N2C(C(=O)O)=C(COC(N)=O)CS[C@@H]21	18.2% [at 42.5 µM]
C[C@H]1[C@@H](c2ccccc2)NC(=O)N1C	0.591%
CC/C=C\CCOC(=O)c1ccccc1O	-4.92%
Cc1ccccc1C(N)=O	23.2%
OC1OCCOC1O (stereo unspecified)	3.17%
C/C=C(\C)C(C)=O	1.95%
COC(=O)c1ccccc1C(=O)O	-7.75%
CC(C)c1ccc(C=O)cc1	0.445%
CCC/C=C(\C=O)CC	1.29%
CSc1cnccn1	7.45%
CCOC(=O)CC1(C)OCC(C)O1 (stereo unspecified)	0.18%
CC(=O)CC(=O)OC(C)(C)C	-9.87%
Cc1c(NC(=O)c2cccnc2)c(=O)n(-c2ccccc2)n1C	2.58% [at 42.5 µM]
c1ccc(-c2nn[nH]n2)cc1	3.53%
CCCCCCCCCCOC(C)=O	-13%

— PubChem BioAssay (Tox21)
